Source: PubChem BioAssay
Only some compounds are listed: those with a hit (about 4.5% of all), similar ones and a draw of the others.
GDH-TPI counter-1 – counter-screen for M. tuberculosis FBA inhibitors: GDH-TPI coupled enzymes | GDH-TPI coupled enzyme counterscreen, NADH absorbance | inhibition, % at 4.8 µM | 1.2% of 360,000 active; in the data active = inhibition above about 30%;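 also: 0% = DMSO wells and 100% = wells lacking the enzyme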
BJeLR lethal – kills HRASV12-expressing BJeLR cells. BJeLR (HRASV12) viability, CellTiter-Glo ATP luminescence, 48 h. inhibition, % (no concentration beside the values). 0.17% of 300,000 active. AID 1554; in the data active = inhibition above about 50%
PrP UTR inh – inhibition of PrP 5' UTR reporter expression; cell-based PrP 5' UTR mRNA reporter, plate reader; inhibition, % (concentration not given with the values); 0.35% of 340,000 active; AID 488862; in the data active = inhibition above about 52%; also: 0 = median of the neutral control wells
FBA Mtb inh – inhibits M. tuberculosis FBA enzyme; P9WQA3; purified M. tuberculosis FBA, fluorescence read-out; inhibition, % at 1 µM; 2.3% of 360,000 active; AID 588726;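 also: 0% = vehicle and 100% = reference inhibitor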
Target sequence (P9WQA3 whole entry, looked up): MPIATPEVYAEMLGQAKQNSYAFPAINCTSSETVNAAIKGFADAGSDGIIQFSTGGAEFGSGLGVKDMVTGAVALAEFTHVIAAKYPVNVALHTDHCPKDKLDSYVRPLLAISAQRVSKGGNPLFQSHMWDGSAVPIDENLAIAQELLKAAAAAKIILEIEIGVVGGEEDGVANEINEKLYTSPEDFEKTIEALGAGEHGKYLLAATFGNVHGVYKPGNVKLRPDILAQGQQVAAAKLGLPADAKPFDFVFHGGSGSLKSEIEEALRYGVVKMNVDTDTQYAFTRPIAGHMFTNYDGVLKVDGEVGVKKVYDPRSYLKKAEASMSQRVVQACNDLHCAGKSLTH
PrPC surface inh – cell surface PrPC inhibition, primary TR-FRET screen. 0.43% of 370,000 active. P04156. inhibition, % at 13.8 µM. AID 720596. TR-FRET read-out; in the data active = inhibition above about 24%; also: 0% = median of the test wells and 100% = reference compound wells
PfHsp40 rescue – rescue of PfHsp40-mediated yeast toxicity | growth rescue, % at 12.5 µM | S. cerevisiae expressing PfHsp40, growth rescue, ATP luminescence | 0.68% of 340,000 active; in the data active = growth rescue above about 28%, passing the limit was not always enough;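 also: yeast W303a lacking pdr1 and pdr3 grown in galactose medium; growth measured after three days at 30 °C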
Mtb FBA inh conf – Mtb FBA inhibition, confirmed; shares compounds with FBA Mtb inh; purified M. tuberculosis FBA, fluorescence read-out; inhibition, % at 1 µM; 78% of 5,600 active;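 also: 0% = vehicle wells and 100% = reference inhibitor wells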
GDH-TPI counter-2 – GDH-TPI inhibition counter-screen for FBA inhibitors; inhibition, % at 1 µM; AID 652141; shares compounds with FBA Mtb inh; GDH-TPI coupled enzyme counterscreen, fluorescence; 81% of 5,600 active; in the data active = inhibition above about 10%
* hit, by the source's call; . = not tested or not shown; + = active, no number. Rule as the data show it, unless noted: active = inhibition above about 27%; inactive = the rest.

SMILES	GDH-TPI counter-1	BJeLR lethal	PrP UTR inh	FBA Mtb inh	PrPC surface inh	PfHsp40 rescue	Mtb FBA inh conf	GDH-TPI counter-2
Cc1ccc2nc3c(cc(C(=O)NC4CCCCC4)c(=N)n3C3CCCCC3)c(=O)n2c1	-4	3	-30	71*	-17	-1	121*	85*
O=[N+]([O-])c1nccn1CC(O)CCN1CCOCC1 (stereo not given)	.	.	.	.	-13	.	.	.
OCC[C@@H]1C[C@@H](O)[C@H](O)[C@@]2(CCc3ccccc3CO2)O1	-6	7	-45	1	0	-1	.	.
COc1cc(NC(=O)CSc2nc3cc(C)ccc3cc2C)c(C(=O)O)cc1OC	7	7	-24	27*	23	0	45*	25*
CCCC(=O)N1CCN(c2ccc(NC(=O)c3cc4ccccc4o3)cc2Cl)CC1	8	-7	-20	2	22	1	.	.
CCc1cc(=O)oc2c(C)c(OCC(=O)NCc3ccccn3)ccc12	7	1	13	4	-1	0	.	.
COc1cccc(CN[C@@H]2CC[C@@]34CCCN3C(=O)CCC[C@H]4C2)c1	.	.	.	.	-5	.	.	.
Cn1c(CNc2ccc(Cl)cc2)nnc1SCC#N	9	-3	-15	1	7	-1	.	.
COC(=O)c1ccc2cc(C)cc(C)c2n1	.	.	.	59*	-2	.	12	15*
Cc1c(N2C(=O)CSC2c2ccccc2)c(=O)n(-c2ccccc2)n1C (stereo not given)	-6	6	-20	2	-1	-1	.	.
CC(=O)Nc1ccc(S(=O)(=O)NCCNS(=O)(=O)c2ccc(NC(C)=O)cc2)cc1	-7	2	-14	-2	-1	0	.	.
CC(O)c1cc2c(cc1NC(=O)c1cnn3c1NC(c1ccco1)CC3C(F)(F)F)OCO2 (stereo not given)	7	4	-32	48*	-5	-2	57*	55*
CCOc1cc(/C=N/Nc2nnc(C)n2N)ccc1O	8	-5	-24	-11	0	-2	.	.
COc1ccc(C2C=C(C)Nc3ncnn32)cc1 (stereo not given)	8	1	-12	36*	-8	0	121*	106*
CC1CCN(C(=O)c2cc3c(=O)n4ccccc4nc3s2)CC1	15	-4	-30	87*	-2	1	132*	100*
COC(=O)C1=CN(c2ccc(F)cc2)C=C(C(=O)OC)C1c1cccc(Br)c1	0	15	-2	18	4	-1	.	.
COc1ccc(NC(=O)CN(C)CC(=O)Nc2ccc(Cl)c(S(=O)(=O)N(C)C)c2)cc1	-8	4	-27	4	-1	0	.	.
COc1ccc(S[C@]2(C(=O)N3CCN(c4ncccn4)CC3)CC(=O)N(c3ccccc3)[C@@H]2c2ccc(OC)cc2)cc1	.	.	.	.	0	.	.	.
C=CCn1c(SCC(=O)Nc2ccc(-c3nc4ccc(C)cc4s3)cc2)nnc1-c1ccccc1	11	2	-115	41*	-8	1	+	+
NC(=O)c1ccccc1N	6	-4	-17	86*	10	-1	78*	54*
CC(=O)OC[C@@H]1CN(Cc2ccccc2)C[C@H](n2cnc3c(NC4CC4)ncnc32)O1	-6	.	.	2	-7	.	.	.
Cc1cc(C)cc(N(CC(=O)NC2CCCC2)C(=O)C2(C)CC(=O)N=C3C=CC=CN32)c1 (stereo not given)	12	-7	-12	36*	-6	-1	+	161*
COCCNC(=S)Nc1ccc2nc(N3CCCC3)cc(C)c2c1	17	6	-32	5	-2	0	.	.
COc1ccc(CNC(=O)CN(c2ccc(C(C)C)cc2)S(=O)(=O)c2c(C)noc2C)cc1	-9	-3	-29	2	-5	1	.	.
CCOC(=O)C1CCCN(C(=O)c2cc(-c3ccco3)nc3ccccc23)C1 (stereo not given)	5	.	-16	84*	3	-1	+	157*
SMILES	GDH-TPI counter-1	BJeLR lethal	PrP UTR inh	FBA Mtb inh	PrPC surface inh	PfHsp40 rescue	Mtb FBA inh conf	GDH-TPI counter-2
NC(=O)c1nn(-c2ccccc2)c(=O)cc1O	8	11	11	0	-1	-1	.	.
O=C(NC1CCCCN(Cc2cccc(C(F)(F)F)c2)C1=O)c1cccc(F)c1 (stereo not given)	.	.	.	.	-5	.	.	.
C#CCOc1ccc(C2C3=C(CCCC3=O)N(CC(=O)O)C3=C2C(=O)CCC3)cc1Br	3	-13	-18	91*	-9	2	153*	131*
CCC(C)NC(=O)c1c(N)n(CCCOC)c2nc3ccccc3nc12 (stereo not given)	4	-4	-17	94*	5	0	+	+
CC(NC(=O)c1cnccn1)c1ccc(S(N)(=O)=O)cc1 (stereo not given)	8	11	-38	0	-2	0	.	.
Cc1ccn2c(NC3CCCCC3)c(-c3cccc(-c4cccc(Cl)c4)c3)nc2c1	16	-6	-22	33*	1	132*	113*	101*
COc1cccc(OC)c1C(=O)NC(=S)NNC(=O)[C@H]1C[C@@H]1c1ccccc1	5	-15	-38	-1	5	1	.	.
COC(=O)c1ccc(S(=O)(=O)N2CCC(NC(=O)COc3ccc(F)cc3)CC2)cc1	.	.	.	.	-5	.	.	.
Cc1cc(=O)oc2c3c(cc(OCC(=O)N[C@@H](CC(C)C)C(=O)O)c12)OC(C)(C)CC3	11	-8	-18	39*	-10	0	39*	35*
Cc1noc(C)c1NC(=O)N(C)C[C@H]1Oc2ccc(NS(=O)(=O)c3ccc(F)cc3)cc2C(=O)N([C@H](C)CO)C[C@@H]1C	-7	.	-16	0	-2	-2	.	.
Cc1cc(C)n(-c2nc(NCC(C)O)c3c4c(sc3n2)COC(C)(C)C4)n1 (stereo not given)	5	10	.	56*	0	0	75*	64*
O=C(NCc1ccccc1)OCCN1C(=O)CCC12CCC(c1ccc(Cl)cc1)CC2 (stereo not given)	.	.	.	.	1	.	.	.
CCOC(=O)c1c(-c2ccccc2)oc2ccc(OCC(O)CNCCN(C)C)cc12 (stereo not given)	7	26	-18	42*	-1	1	1	-1
CC(=O)Nc1nnc(-c2ccccn2)o1	-2	-4	-21	31*	-3	-1	+	153*
O=C(NC1CCCCC1)C1c2ccccc2OCC(=O)N1Cc1cccnc1 (stereo not given)	.	.	.	.	-2	.	.	.
CC1(C)Cc2c(c(N3CCCC3)nc3sc(C(=O)Nc4ccccc4)c(N)c23)CO1	29	1	-8	34*	9	1	+	+
CCCN(CC(=O)Nc1cc(Cl)ccc1Cl)C(=O)/C=C/c1cc(OC)ccc1OC	5	.	-22	39*	-5	3	+	+
C=C(C)Cn1c(N2CCCC2)nc2c1c(=O)n(C)c(=O)n2C	3	-5	-3	33*	-4	0	157*	109*
